Test results as given in ChEMBL document CHEMBL4513147, “CO-ADD screening of Armstrong State University (GA, USA) compounds”.
Potency and affinity values are given separately.

How the values were obtained:
Klebsiella pneumoniae = conditions: Concentration 32 ug.mL-1; ASSAY_TEST Inhibition of Bacterial Growth; detection method Absorption (OD600); MEDIA CAMHB; plate type 384well; NBS; CORNING #3640; time 18 hr
Candida albicans = conditions: 32 ug/mL
Cryptococcus neoformans = conditions: Concentration 32 ug.mL-1; ASSAY_TEST Inhibition of Fungal Growth; detection method Resazurin; Absorption (OD600-OD570); plate type 384well; NBS; CORNING #3640

SMILES | Inhibition (Klebsiella pneumoniae) | Inhibition (Candida albicans) | Inhibition (Cryptococcus neoformans)
COc1ccc2c(c1)CCC(=Cc1cccnc1Br)C2=O | 13.02% | 3.93% | -19.45%
CC(C)(C)OC(=O)N1CC(=Cc2ccoc2)C(=O)/C(=C/c2ccoc2)C1 | 21.57% | 14.2% | -84.77%
COc1ccc2c(c1)CCC(=Cc1ccccn1)C2=O | 8.96% | 0.77% | -41.47%
Cc1ccc(C=C2CN(C(=O)OC(C)(C)C)C/C(=C\c3ccc(C)cc3C)C2=O)c(C)c1 | 13.54% | -1.7% | -52.76%
COc1cc2c(cc1OC)C(=O)C(=Cc1ccoc1)CC2 | 14.64% | 20% | -157.54%
COc1ccc2c(c1)CCC(=Cc1cccnc1Cl)C2=O | 12.5% | 3.75% | -15.01%
COc1ccc2c(c1)C(=O)C(=Cc1ccccn1)CC2 | 11.4% | 3.51% | -7.78%
COc1ccc2c(c1)C(O)C(=Cc1cccnc1Cl)CC2 (stereo not drawn) | 10.57% | 15% | -69.16%
COc1cccc2c1CCC(=Cc1cccc(C=C3CCc4c(OC)cccc4C3=O)c1)C2=O | 0.44% | 12.4% | -91.11%
COc1cccc2c1CCC(=Cc1ccoc1)C2=O | 11.44% | 10.1% | -46.61%
COc1ccc(/C=C/C(=O)c2ccc(OCc3ccc(Br)cc3)cc2)cc1OC | 12.55% | 14.1% | -82.08%
COc1ccc2c(c1)CCC(=Cc1ccco1)C2=O | 10.81% | 4.52% | -43.38%
COc1ccc2c(c1)C(=O)C(=Cc1ccoc1)CC2 | 17.88% | 8.42% | -57.68%
COc1cccc2c1CCC(=Cc1ccco1)C2=O | 9.39% | 2.23% | 7.54%
CC(C)(C)OC(=O)N1CC(=Cc2ccco2)C(=O)/C(=C/c2ccco2)C1 | 8.12% | 19.9% | -64.29%
COc1ccc2c(c1)C(=O)C(=Cc1cccnc1)CC2 | 13.34% | 3.76% | 20.35%

SMILES | Inhibition (Klebsiella pneumoniae) | Inhibition (Candida albicans) | Inhibition (Cryptococcus neoformans)
COc1ccc2c(c1)CCC(=Cc1cccnc1)C2=O | 16.02% | 2.52% | -44.32%
COc1ccc2c(c1)C(=O)C(=Cc1ccco1)CC2 | 14.42% | 6.5% | -54.58%
COc1ccc2c(c1)C(=O)C(=Cc1cccnc1Cl)CC2.Cl | 17.3% | 3.54% | -54.29%
COc1ccc2c(c1)CCC(=Cc1ccoc1)C2=O | 11.83% | 5.64% | -36.87%
COc1ccc2c(c1)C(=O)C(=Cc1cccnc1Br)CC2 | 8.16% | 1.26% | -14.82%
COc1cc2c(cc1OC)C(=O)C(=Cc1ccco1)CC2 | 12.89% | 36.5% | -192.19%
COc1ccc2c(c1)C(=O)C(=Cc1cccnc1OC)CC2 | 14.75% | 2.73% | -33.37%
COc1ccc2c(c1)CCC(=Cc1cncc(Br)c1)C2=O | 10.09% | 4.95% | -1.36%
COc1ccc2c(c1)C(=O)C(=Cc1cccnc1Cl)CC2 | 12.62% | 6.91% | -40.92%
COc1ccc2c(c1)C(=O)C(=Cc1cncc(Br)c1)CC2 | 11.33% | 3.19% | -18.22%
COc1ccc2c(c1)C(=O)C(=Cc1cnccc1OC)CC2 | 13.46% | 2.37% | -28.9%
COc1ccc2c(c1)CCC(=Cc1cnccc1OC)C2=O | 11.4% | -0.18% | -48.3%
COc1ccc2c(c1)CCC(=Cc1ccc(OC)nc1)C2=O | 13.52% | 3.72% | -60.31%
COc1ccc2c(c1)CCC(=Cc1ccncc1)C2=O | 14.05% | 2.55% | -80.91%
COc1ccc2c(c1)C(=O)C(=Cc1cccc(C=C3CCc4ccc(OC)cc4C3=O)c1)CC2 | 10.58% | 2.22% | -34.17%
